VP16 counter = Gal4-VP16 reporter inhibition counter-screen | Drosophila S2 Gal4-VP16 UAS-luciferase, luminescence, 20 h | Potency, µM (titrated, usually from 53.6 µM), without a hit: top-dose activity, negative = inhibition, usual class: inhibitors | 3.5% of 310,000 active | AID 2546;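 note: Gal4-VP16 expression switched on by copper sulfate through the metallothionein promoter; nearly all actives have a fitted effect of over 50% in size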
TDP1 cell noCPT = qHTS for Inhibitors of human tyrosyl-DNA phosphodiesterase 1 (TDP1): qHTS in cells in absence of CPT; DT40 Tdp1-/- hTDP1 cells, no CPT, ATP luminescence, 48 h; Potency, µM (highest dose often 46.2 µM), inactives show at the highest dose activity change, negative = growth inhibition, hits mostly inhibitors; 15% of 420,000 active; note: nearly all actives have a fitted effect of over 55% in size
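Readout: luminescence from CellTiter-Glo after 30 min in the dark at RT. Cells: DT40 Tdp1-/- with stable hTDP1, 400/well. Exposure: compounds alone, ≥48 hr, 37 °C.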
TDP1 inh = TDP1 (human) enzyme inhibition; Q9NUW8; recombinant TDP1, AlphaScreen DNA substrate cleavage; Potency, µM (doses to about 130 µM), inactives show top-dose activity change, negative = inhibition, hits mostly inhibitors; 0.28% of 350,000 active; AID 485290; note: nearly all actives have a fitted effect of over 40% in size
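Signal: AlphaScreen proximity between streptavidin donor and anti-FITC acceptor beads on intact substrate. Reaction: Tdp1 1 nM, substrate 15 nM final, 5 min RT after 15 min compound preincubation.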
DT40 TDP1 CPT = DT40-hTDP1 cell growth loss with CPT. chicken DT40 Tdp1-/-;hTDP1 cells + 20 nM CPT, ATP luminescence, 48 h. Potency, µM (doses to about 46.2 µM), without a hit: top-dose activity change, negative = growth inhibition, actives largely listed as inhibitors. 12% of 420,000 active. AID 686979; note: nearly all actives have a fitted effect of over 55% in size
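Cell growth measured by CellTiter-Glo luminescence after a minimum 48 h, 37 C compound exposure with 20 nM CPT in Tdp1-knockout DT40 cells stably expressing hTDP1, seeded 400/well; qHTS titration format.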
RORgamma inh = ROR gamma (mouse) transcription inhibition; P51450; Drosophila S2 Gal4-RORgamma UAS-luciferase reporter, 20 h; Potency, µM (highest dose often 53.6 µM), for the others: top-dose activity change, negative = inhibition, usual class: inhibitors; 5.4% of 310,000 active; AID 2551; note: nearly all actives have a fitted effect of over 60% in size
Target sequence (P51450 whole entry, looked up, the tested form may be a part): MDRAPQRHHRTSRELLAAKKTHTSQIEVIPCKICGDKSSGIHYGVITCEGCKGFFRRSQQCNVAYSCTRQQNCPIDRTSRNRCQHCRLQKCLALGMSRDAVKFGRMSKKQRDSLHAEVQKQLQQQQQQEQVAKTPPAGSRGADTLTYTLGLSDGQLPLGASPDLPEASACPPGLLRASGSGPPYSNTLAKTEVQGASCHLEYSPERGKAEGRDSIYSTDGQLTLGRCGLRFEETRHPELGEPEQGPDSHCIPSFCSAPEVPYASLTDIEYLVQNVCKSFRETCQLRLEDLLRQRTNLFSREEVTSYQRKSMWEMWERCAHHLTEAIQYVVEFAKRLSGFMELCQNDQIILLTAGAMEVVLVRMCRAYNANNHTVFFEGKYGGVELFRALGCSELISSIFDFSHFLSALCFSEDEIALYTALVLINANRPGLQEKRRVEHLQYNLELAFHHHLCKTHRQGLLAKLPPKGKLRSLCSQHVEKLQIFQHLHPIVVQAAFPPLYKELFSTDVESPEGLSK
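Luciferase reporter read in Schneider cells carrying Gal4-RORγ (mouse) and UAS-Photinus luciferase; cells given compound 1 h before 700 uM copper sulfate induction, then incubated 20 h at ambient temperature.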
Active calls of the source: *; ? = inconclusive; · = not tested or not shown; ! = not active in a repeat; [ ] = dose if it differs, or a comment. In the library only some 19% were active in any assay of this set; here they are far more common. Calls come from the whole dose curve; as a rule, active = well fitted curve in the direction sought with a large enough effect; inconclusive = small, poorly fitted or top-dose-only effect, or another doubt; inactive = no such curve, though single readings can be large; an effect the other way counts as inactive or inconclusive. % is set by controls: 0 for no effect and ±100 for the full control effect; potency is the fitted concentration of half-maximal effect.

SMILES	VP16 counter	TDP1 cell noCPT	TDP1 inh	DT40 TDP1 CPT	RORgamma inh
Cc1cc(/C=C2\C(=O)NC(=O)N(c3ccccc3)C2=O)c(C)n1-c1ccc(C(=O)O)c(Cl)c1	1.8%	10.9%	·	-1.5%	-9.2%
CN1C(=O)N(C)C(=O)C(CCc2ccccn2)(CCc2ccccn2)C1=O	-11.6%	1.1%	4.1%	0.5%	1.5%
CCCCn1c(NC(=O)c2ccc(Br)o2)c(C(=O)OCC)c2nc3ccccc3nc21	?	20.6µM*	0.0%	?	?
O=C(CSC1c2ccccc2-c2ccccc21)N/N=C/c1ccc(C(=O)O)cc1	-2.2%	10.3%	5.1%	5.5%	-35.0%
Cc1nnc2n1-c1sc(Br)cc1C(c1ccccc1Cl)=NC2	·	?	·	-18.2%	·
CC[C@]1(C(=O)OC)[C@H]2C(=O)N(Cc3ccccc3)C(=O)[C@H]2[C@H]2CN=C(SCc3ccc(C)cc3)N21	·	18.4µM*	0.0%[56.1 µM]	?	·
O=c1[nH]sc2cc(F)ccc12	2.82µM*	2.31µM*	5.7%	1.84µM*	2.24µM*
COc1ccc(C(c2nnnn2-c2c(C)cccc2C)N2CCC(n3c(=O)[nH]c4ccccc43)CC2)cc1 (centres undefined)	·	9.2µM*	·	8.2µM*	·
O=c1[nH]c2ccccc2n1C1CCN(C(c2ccccc2OC(F)(F)F)c2nnnn2-c2ccc3c(c2)OCCO3)CC1 (centres undefined)	·	4.61µM*	·	7.31µM*	·
c1ccc2c3c([nH]c2c1)C1(CCNCC1)NCC3	-0.9%	-27.6%	5.0%	?	-44.4%
COc1cc(/C=C/c2nc3ccccc3c(=O)n2-c2ccccc2O)ccc1O	-11.2%	?	·	?	32.2%
Nc1cccc2c1Cc1cc([N+](=O)[O-])ccc1-2	·	6.6%	·	5.1%	·
COC(=O)C1=C(C)NC(C)=C(C(=O)O[C@H]2CCN(Cc3ccccc3)C2)[C@H]1c1cccc([N+](=O)[O-])c1	·	23.7µM*	·	?	·
CN(C(=O)Cc1ccc(Cl)c(Cl)c1)[C@@H](CN1CCCC1)c1cccc(OCC(=O)O)c1	5.0%	-5.6%	-9.9%[56.1 µM]	10.9%	24.3%
CCOC(=O)[C@]12Cc3ccccc3[C@H]1N(Cc1ccccc1)C(=O)c1cc(OC)ccc12	·	18.4µM*	·	?	·
O=C(CCC(=O)N1CCOc2ccc(Cl)cc21)N1CCC2(CC1)OCCO2	-8.2%	28.0%	0.2%	-1.8%	-6.8%
Cc1ccc(CNC(=O)c2ccc(CSc3nc4ccncc4n3Cc3ccc(C)cc3)cc2)cc1	·	8.2µM*	7.6%	5.17µM*	·
CN1C2CCC1CC(OC(=O)C1CCC(C(=O)OC3CC4CCC(C3)N4C)(c3ccccc3)c3ccccc31)C2 (centres undefined)	2.9%	-9.7%[9.04 µM]	5.6%	-8.6%[9.04 µM]	12.3%
CCOC(=O)[C@]12Cc3cc(OC)ccc3[C@H]1N(Cc1ccccc1)C(=O)c1cc(OC)ccc12	·	16.4µM*	·	?	·
CC(C)[C@H]1CC2C3CC=C4C[C@@H](O)CC[C@]4(C)C3CC[C@]2(C)[C@H]1O (some centres undefined)	·	?	-0.8%	-29.2%	·
Oc1cc(O)cc(/C=C/c2ccc(O)cc2O)c1	·	?	2.4%	?	·
Cn1c2c(c3ccccc31)CCNCC2	7.3%	·	14.7%	·	-18.2%
CCC(=O)N1N=C2C3CCN(CC3)C2C1c1ccccc1 (centres undefined)	3.2%	-7.7%	-1.0%	-10.8%	-8.9%
COc1cc(CN2CCc3nc(N4CCN(c5ccccc5F)CC4)ncc3C2)ccc1OC(C)C	·	-25.9%	6.2%	?	·
COc1ccc(-c2nc(CN3C(=O)CN=C(c4ccccc4)c4ccccc43)c(C)o2)cc1	·	18.4µM*	8.6%	?	·
SMILES	VP16 counter	TDP1 cell noCPT	TDP1 inh	DT40 TDP1 CPT	RORgamma inh
Nc1ncc([N+](=O)[O-])s1	8.1%	-10.4%	-5.2%	-22.7%	18.3%
C[C@H]1C[C@H](C)C(=O)[C@@H]([C@H](O)CC2CC(=O)NC(=O)C2)C1	?	0.0841µM*	-9.0%[56.1 µM]	0.133µM*	?
Cc1cc(C)cc(N2C(=O)NC(=O)/C(=C\C=C\c3ccco3)C2=O)c1	10µM*	5.8µM*	-1.9%	5.17µM*	3.16µM*
CC[C@H]1CN2CCc3cc(OC)c(OC)cc3[C@H]2C[C@@H]1C[C@@H]1NCCc2cc(OC)c(OC)cc21	2.51µM*	·	-3.1%	·	0.794µM*
Cc1nn(CC(C)C)c(Cl)c1C(=O)NC1CCC(C)CC1 (centres undefined)	·	-9.1%	·	7.1%	·
CN(C)[C@@H]1C(=O)C(C(N)=O)=C(O)[C@@]2(O)C(=O)C3=C(O)c4c(O)ccc(Cl)c4[C@@](C)(O)C3C[C@@H]12 (some centres undefined)	-11.8%	23.1µM*	-8.2%	?	-15.6%
CCCCCn1c(=O)c(C(=O)Nc2ccncc2)c(O)c2ccccc21	5.1%	·	2.9%	·	34.7%
O=C1NC(=O)N(Cc2ccc(F)cc2)C(=O)/C1=C\C=C\c1ccco1	?	7.31µM*	·	7.31µM*	?
COc1cccc(CN(C)C[C@@H]2OCc3ccccc3-c3c(n(C)c4ccccc34)C(=O)N([C@@H](C)CO)C[C@H]2C)c1	·	?	·	-22.0%	·
O=c1[nH]c(=O)n(-c2ccccc2F)c(O)c1/C=C1\C=Nc2ccccc21	-6.9%	20.6µM*	·	16.4µM*	-28.1%
CSc1ccc(CN2CCN(c3ccccc3C)CC2)cc1	-1.1%	?	·	?	25.7%[1.91 µM]
COc1ccc(OC(=O)N(C)C[C@@H]2OCc3ccccc3-c3c(n(C)c4ccccc34)C(=O)N([C@H](C)CO)C[C@@H]2C)cc1	·	23.1µM*	·	6.4%	·
CNC(=O)Oc1cccc(-c2cn3cc(OC(=O)NC)ccc3n2)c1	?	20.6µM*	-13.2%	?	?
Cc1ccc(-c2nc3c(=O)n(C)c(=O)nc-3n(C)n2)cc1	·	0.501µM*	2.7%	0.631µM*	·
Cc1cc(OCC(=O)N2CCC(C(=O)NCC(C)C)CC2)c2c3c(c(=O)oc2c1)CCCC3	?	13µM*	0.8%	-19.1%	-1.5%
CN(C)c1ccc(CNC(=O)Cn2c(=O)oc3cc(S(=O)(=O)N4CCCCCC4)ccc32)cc1	·	-28.3%	7.6%	11.6µM*	·
CC(C)CN1CCN(Cc2c(F)cccc2Cl)CC1CCO (centres undefined)	1.3%	-17.9%	6.0%	-5.4%	-16.0%
Cc1ccc2[nH]c(C)c(CCNCc3cccnc3)c2c1	-3.6%	-3.9%	4.6%	-1.3%	3.4%
CC(C)CCNc1nnnc2c1sc1nc(N3CCOCC3)c3c(c12)CC(C)(C)SC3	-2.6%	18.4µM*	9.3%	23.1µM*	17.1%
CCC(OC(C)=O)C(CC(C)NC)(c1ccccc1)c1ccccc1 (centres undefined)	·	24.6µM*	·	21.9µM*	·
O=C1NCN(c2ccccc2)C12CCN(C(c1ccccc1OC(F)(F)F)c1nnnn1Cc1ccccc1)CC2 (centres undefined)	·	-85.9%	·	?	·
Oc1cccc(Cl)c1	7.7%	·	3.7%	·	-2.3%
